Test results reported in PubChem BioAssay.
Unmarked numbers belong to inactive results.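 The calls were made as follows: active = fluorescence slope higher than the sample average by over 3 SD (cut at about -0.22 in these data, passing the limit was not always enough); inactive = the rest.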

target: Voltage-gated potassium channel subunit beta-2 (Rattus norvegicus) (UniProt P62483); assay: inhibitors of rat Kvbeta2 reductase activity – biochemical, NADPH fluorescence, primary screen (AID 622); details: recombinant KvBeta, 4-cyanobenzaldehyde reduction, at 10 µM, active compounds read high;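 also: slope of raw intensity against log time taken from 70 to 1610 s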
Sequence (P62483 whole entry, looked up): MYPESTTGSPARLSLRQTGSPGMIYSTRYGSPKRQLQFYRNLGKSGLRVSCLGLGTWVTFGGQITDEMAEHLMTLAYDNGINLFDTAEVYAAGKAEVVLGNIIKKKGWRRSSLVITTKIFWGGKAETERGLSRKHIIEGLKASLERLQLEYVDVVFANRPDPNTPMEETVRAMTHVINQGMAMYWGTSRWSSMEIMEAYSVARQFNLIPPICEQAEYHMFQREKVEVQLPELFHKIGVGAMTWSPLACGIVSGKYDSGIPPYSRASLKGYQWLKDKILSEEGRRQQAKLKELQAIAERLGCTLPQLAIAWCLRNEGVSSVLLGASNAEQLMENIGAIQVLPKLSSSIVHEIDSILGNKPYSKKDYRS

Q: With `Cc1nc(NCc2ccccc2)c(C(N)=O)c2c1COC(C)(C)C2` as the compound, how does the fluorescence slope read?
A: Its fluorescence slope is -0.512.

Q: Which fluorescence slope does the source give for `Cc1nc2n[nH]c(N)c2c2c1COC(C)(C)C2` here?
A: The fluorescence slope was -0.516.

Q: With `C=CCNC(=O)C(C#N)c1nc2ccccc2nc1N1CCCCCC1` (stereo not drawn) as the compound, how does the fluorescence slope read?
A: Its fluorescence slope is -0.302.

Q: Which fluorescence slope does the source give for `CC(C)C(C(=O)Nc1ncn[nH]1)N1C(=O)c2ccccc2C1=O` (stereo not drawn) here?
A: The fluorescence slope was -0.47.

Q: Which fluorescence slope does the source give for `CCCCOc1cccc(-c2nnc(N)s2)c1` here?
A: The fluorescence slope was -0.395.

Q: With `COc1ccc(OC(=O)c2cc3ccccc3o2)cc1` as the compound, how does the fluorescence slope read?
A: Its fluorescence slope is -0.377.

Q: `CCNc1nc(NC(C)C)nc(N(C#N)C(C)C(=O)N(C)C)n1` (stereo not drawn) was tested. Which fluorescence slope did it give?
A: Its fluorescence slope is -0.445.

Q: `CCOC(=O)CSc1nc(-c2ccncc2)ccc1C#N` was tested. Which fluorescence slope did it give?
A: Its fluorescence slope is -0.355.

Q: With `CCOc1cccc(-c2nnc3sc(C4CCCCC4)nn23)c1` as the compound, how does the fluorescence slope read?
A: The fluorescence slope was -0.446.

Q: `CCCCn1c(O)c(C=NCCCN(C)C)c(=O)[nH]c1=O` was tested. Which fluorescence slope did it give?
A: The fluorescence slope was -0.44.

Q: `COc1cccc(C2C(C#N)=C(N)Oc3cc(C)[nH]c(=O)c32)c1OC` (stereo not drawn) was tested. Which fluorescence slope did it give?
A: Its fluorescence slope is -0.524.

Q: Which fluorescence slope does the source give for `Cc1cc(=O)oc(C)c1C(=O)Nc1cccc2nonc12` here?
A: The fluorescence slope was -0.297.

Q: With `COc1cc(OC)cc(C(=O)N2CCC(N3CCN(c4ccccc4)CC3)CC2)c1` as the compound, how does the fluorescence slope read?
A: Its fluorescence slope is -0.342.

Q: `Cc1ccc2[nH]c3c(c2c1)CN(C(=O)CN1CCN(c2ccccn2)CC1)CC3` was tested. Which fluorescence slope did it give?
A: Its fluorescence slope is -0.453.

Q: `COC(=O)c1sccc1NC(=O)c1c(C)cc(=O)oc1C` was tested. Which fluorescence slope did it give?
A: The fluorescence slope was -0.515.

Q: With `CCN(CC)c1ccc2cc(-c3nnc(-c4ccncc4)o3)c(=O)oc2c1` as the compound, how does the fluorescence slope read?
A: The fluorescence slope was -0.436.

Q: `CC(C)(C)NC(=O)CSc1nsc(SCC(=O)NC(C)(C)C)c1C#N` was tested. Which fluorescence slope did it give?
A: Its fluorescence slope is -0.412.

Q: With `COC(=O)CN(c1nc(C)c(Br)c(OC)n1)S(=O)(=O)c1ccc(C)cc1` as the compound, how does the fluorescence slope read?
A: The fluorescence slope was -0.379.

Q: Which fluorescence slope does the source give for `COc1cc(C2C3C(=O)N(c4ccccc4)C(=O)C3ON2c2ccccc2)ccc1O` (stereo not drawn) here?
A: The fluorescence slope was -0.418.

Q: How did the fluorescence slope turn out when `Cc1ccc(C2C(C(=O)c3cc4ccccc4o3)=C(O)C(=O)N2CCCN(C)C)cc1` (stereo not drawn) was run?
A: Its fluorescence slope is -0.414.

Q: `CC(C)C1Cc2c(C#N)c(N)n(C)c(=S)c2CO1` (stereo not drawn) was tested. Which fluorescence slope did it give?
A: Its fluorescence slope is -0.509.

Q: `CCC12CN3CC(CC)(CN(C1)C3c1c(O)ccc3ccccc13)C2=O` (stereo not drawn) was tested. Which fluorescence slope did it give?
A: The fluorescence slope was -0.336.

Q: How did the fluorescence slope turn out when `CCOc1ccc(CCNC(=O)C(O)c2ccccc2)cc1` (stereo not drawn) was run?
A: The fluorescence slope was -0.517.
